The values below come from PubChem BioAssay.

A short description of assay [1]: compound effects on lung adenocarcinoma cell viability – A549, calcein-AM fluorescence, 48 h, basal, profiling panel (AID 1162). To be noted: higher = more signal.
Assay [2] is described as follows: compound effects on differentiated 3T3-L1 adipocyte viability – cell-based, 3T3-L1 adipocytes, calcein-AM fluorescence, 48 h, basal, profiling panel (AID 1163). The note with it: 3T3-L1 adipocytes viability, higher = more signal.
A short description of assay [3]: compound effects on hepatocellular carcinoma cell viability – HepG2, calcein-AM fluorescence, 48 h, basal, profiling panel (AID 1164). The note with it: higher = more signal.
A short description of assay [4]: compound effects on multiple myeloma cell viability – MM1S, calcein-AM fluorescence, 48 h, basal, profiling panel (AID 1165).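 Further: viability of MM1S multiple myeloma cells under basal unstimulated conditions.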 To be noted: higher = more signal.
The nature of assay [5]: calcein-AM signal in unstimulated myeloma cells – cell-based, calcein-AM fluorescence, 48 h, PK04 Diversity Set, profiling panel (AID 1166).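 Further: cells grown under basal conditions without added stimulus.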 To be noted: RPMI8226 myeloma viability, higher = more signal.
The nature of assay [6]: JC-1 mitochondrial signal, unstimulated HepG2 cells – cell-based, JC-1 fluorescence, 24 h, 100 nL compound, profiling panel (AID 1167). The note with it: HepG2 mitochondrial potential, higher = more signal.
Assay [7] in a line: JC-1 mitochondrial signal, unstimulated adipocytes – cell-based, JC-1 fluorescence, 3T3-L1 adipocytes, 24 h, 100 nL compound, profiling panel (AID 1168). The note with it: JC-1 mitochondrial fluorescence, higher = more signal, called active from +8 up or from −8 down.
Assay [8] is described as follows: JC-1 mitochondrial signal, unstimulated myeloma cells – cell-based, JC-1 fluorescence, RPMI8226, 24 h, 100 nL compound, profiling panel (AID 1169). To be noted: JC-1 mitochondrial potential fluorescence, higher = more signal.
The nature of assay [9]: JC-1 mitochondrial signal, unstimulated MM1S myeloma – cell-based, JC-1 fluorescence, 24 h, 100 nL compound, profiling panel (AID 1170). To be noted: MM1S mitochondrial potential, higher = more signal.
Assay [10] is described as follows: resazurin metabolic signal in A549 cells – cell-based, resazurin fluorescence, 24 h, PK04 Diversity Set, profiling panel (AID 1171). The note with it: A549 viability, higher = more signal, called active from +8 up or from −8 down. A general note: Resazurin is reduced to fluorescent resorufin, in cell work by metabolically active cells.

Calls of active or inactive are those of the source.
Further: test concentration not given here.

`CS(=O)(=O)CCOC(=O)C1=CC(CCCO)=CC(c2cccs2)N(Cc2cccc(OC(F)(F)F)c2)C=C1C(=O)OCCS(C)(=O)=O` (stereo not given): the z-score was 0.0985 in assay [1]; 0.783 in assay [2]; 0.464 in [3]; -3.28 in assay [4]; -3.74 in assay [5]; 0.423 in [6]. In addition, the z-score in assay [7] is -0.268 (inactive); in [8], -0.662; in [9], -1; in assay [10], -0.284 (inactive).

As for `CCc1cc2c(nc1CC)CCN(CCC(C)=NOC[C@@H](O)COCc1ccco1)C2`, the z-score in assay [1] is 0.902; in assay [2], 0.592; in assay [3] it was 0.526; in assay [4], -0.548; in assay [5], -0.862; in [6] it was 1.44. Besides, the z-score was -0.901 (inactive) in assay [7], -0.824 in assay [8], 0.581 in [9] and -0.527 (inactive) in assay [10].

As for `N#Cc1ccc(NN2C(C(O)c3cccc4ccccc34)C=CC3C(=O)N(c4ccccc4)C(=O)C32)cc1` (stereo not given), the z-score is -0.762 in assay [1]; -0.506 in assay [2]; 1.52 in assay [3]; 0.0966 in [4]; 0.224 in assay [5]; -0.452 in assay [6]. The z-score in assay [7] is 0.226 (inactive); in assay [8] it was -0.312; in assay [9], -0.0109; in [10], 0.325 (inactive).

On to `CCN1C(=O)[C@H]2[C@H]3[C@H](O)[C@H](O)CC(=NOC(C)CN4CCCCc5nc(C)c(C)cc54)[C@@H]3CC[C@H]2C1=O` (stereo not given in full), for which the z-score was -0.421 in assay [1]; 0.111 in [2]; 0.503 in [3]; 0.0768 in [4]; 0.173 in assay [5]; -0.214 in [6]. Moreover, the z-score in assay [7] is -1.21 (inactive); in assay [8], -0.232; in [9] it was -0.0499; in assay [10], -0.378 (inactive).

Turning to `COC(=O)CC=C[C@H](C)[C@H](CO)NS(=O)(=O)c1ccc(C)cc1`, the z-score in [1] was -0.595; in assay [2], 0.41; in assay [3] it was -0.392; in [4], 0.165; in [5], 0.364; in [6], -0.976. The z-score in assay [7] is -0.0535 (inactive); in assay [8], -0.49; in assay [9], 0.604; in [10], -0.711 (inactive).

As to `CC1CC/C=C\[C@H]2OC34C=CCN(C(C)C)C(=O)[C@H]3N(CCCO)C(=O)[C@@H]4C2C(=O)O1` (stereo not given in full), the z-score in [1] was -0.478; in [2] it was -0.156; in assay [3], -0.381; in assay [4] it was -0.929; in assay [5], 0.449; in assay [6] it was 0.486. Besides, the z-score is 0.51 (inactive) in assay [7], -0.0642 in assay [8], 0.687 in assay [9] and 0.385 (inactive) in [10].

Take `COC(=O)[C@]1(CO)N=C(c2ccc(OCCCO)cc2)O[C@@H]1c1ccccc1N=[N+]=[N-]`: the z-score in [1] was -0.0196; in assay [2], 0.909; in assay [3] it was 0.45; in assay [4] it was 0.512; in assay [5], -0.172; in assay [6], -0.177. Also, the z-score in assay [7] is -0.464 (inactive); in assay [8], 0.392; in assay [9], -0.471; in assay [10] it was -0.276 (inactive).

Consider `COC(=O)[C@H](C)NC(=O)CCC1CC(OC(=O)NCc2cccc3ccccc23)CC2(CCCC(COC(=O)NCC3CCCCC3)O2)O1` (stereo not given in full), for which the z-score in assay [1] was -0.332; in assay [2] it was -0.687; in assay [3], 0.385; in [4], -0.875; in assay [5], 0.913; in assay [6], 1.38. The z-score is -0.477 (inactive) in [7], -0.188 in [8], -0.652 in [9] and 0.458 (inactive) in assay [10].

Consider `C[C@H]1CC[C@@H](C(=O)O)N[C@@H]1c1ccc(C#CCN(C)C)cc1`, for which the z-score in assay [1] is 0.683; in assay [2], 0.398; in assay [3], 0.777; in assay [4], 0.601; in assay [5], -0.338; in [6], 0.984. Further, the z-score was 0.461 (inactive) in assay [7], -0.562 in assay [8], 0.921 in assay [9] and 0.413 (inactive) in assay [10].

Consider `O=C(NN=C1C[C@@H](O)[C@@H](O)[C@@H]2[C@@H]3C(=O)N(c4ccc(F)cc4F)C(=O)[C@@H]3CC[C@@H]12)OCc1ccccc1`, for which the z-score in assay [1] was 0.166; in [2], -0.902; in assay [3], -0.903; in assay [4], 0.655; in assay [5] it was -0.768; in assay [6] it was -0.121. The z-score in assay [7] is 1.2 (inactive); in assay [8] it was -0.353; in assay [9], -0.0309; in [10] it was -0.0526 (inactive).

Turning to `CC(CCN1CCCCc2nc(C)c(C)cc21)=NOC(C)CN1CCCCc2nc(C)c(C)cc21` (stereo not given), the z-score is -0.282 in [1]; -0.0335 in assay [2]; -1.12 in [3]; -2.33 in [4]; -0.696 in assay [5]; 3.61 in assay [6]. Further, the z-score in [7] is -1.2 (inactive); in assay [8], 0.308; in assay [9], -0.16; in [10], 0.661 (inactive).

As for `CC1(C)OCC(C(O)C2=CCCCC2=O)CO1` (stereo not given), the z-score in assay [1] was -0.423; in assay [2], 1.76; in assay [3], 0.588; in [4], -0.402; in assay [5], -0.999; in assay [6], 1.28. In addition, the z-score in assay [7] is -0.0827 (inactive); in assay [8], -0.606; in assay [9], 0.724; in [10], -0.939 (inactive).
